# Literature values, collected in PubChem BioAssay AID977611.
# The campaign covered roughly 3,900 compounds. About 3,900 (100%) were called active. The limit is not given here; nearly all actives have Kd up to about 4200 µM. So high a share suggests a set chosen from earlier hits. The list shows a part of the results. Numbered stars: 1 amine (or outer) side, 2 acyl side, 3 side chain; on linkers, the order of the positions; unused ones are H or OH. Bridge positions count the residues as written; N and C are the ends. Where a SMILES comes first, the peptide text is derived from it. Non-standard residues stand in square brackets, D forms with d. Square brackets hold non-standard residues; d marks the D form. Residues, ends and D or L forms follow the SMILES beside them. Peptide text beside a SMILES is read from it. [ ]: non-standard residue; d: D form. Thr(P(OH)3+) = C[C@@H](O[P+](O)(O)O)[C@H](N)C(=O)O; Orn(CH(NH2)2) = NC(N)NCCC[C@H](N)C(=O)O; Cha = N[C@@H](CC1CCCCC1)C(=O)O; Orn = NCCC[C@H](N)C(=O)O; X1 = O=C(C[*:1])[*:2]; Aib = CC(C)(N)C(=O)O
# Assay: PubChem AID 977611
# Settings: PDB protein-ligand complexes, literature Kd
molecule,measurement,setting,value
CC(C)C[C@H](NC(=O)[C@H](CCC(=O)O)NC(=O)[C@H](CCC(N)=O)NC(=O)[C@@H](NC(=O)[C@H](CO)NC(=O)[C@@H](N)C(C)C)[C@@H](C)O[P+](O)(O)O)C(=O)N[C@@H](Cc1ccc(O)cc1)C(=O)N[C@@H](CO)C(=O)O (H-VS[Thr(P(OH)3+)]QELYS-OH),Kd,"protein: mammalian MDC1 FHA domain, PDB entry 3va4",40 µM (active)
H-DDFGGFEAAET-OH,Kd,"protein: ADP-ribosylation factor binding protein GGA1, PDB entry 1om9",70 µM (active)
CC(C)C[C@@H](NC(=O)[C@H]1CCCN1C(=O)[C@@H](Cc1c[nH]c2ccccc12)NC(=O)[C@@H](Cc1c[nH]c2ccccc12)NC(=O)[C@H](N)CC(=O)O)C(=O)N[C@H](C)C(=O)N[C@H](Cc1ccccc1)C(=O)N[C@H](CCC(=O)O)C(=O)N[C@H](C)C(=O)N[C@H](CC(C)C)C(=O)N[C@H](CC(C)C)C(=O)N[C@H](CCCNC(N)N)C(=O)O,Kd,"protein: human MDM2 (Synthetic construct, 25-109), PDB entry 3iwy",0.053 µM (active)
H-EWGPWV-NH2,Kd,"protein: AP-1 COMPLEX SUBUNIT GAMMA-LIKE 2, PDB entry 2ymt",0.01 µM (active)
H-EPQAPWME-OH,Kd,"protein: antibody Fab, PDB entry 3uyr",0.127 µM (active)
C[C@H](NC(=O)[C@@H](N)CO)C(=O)N[C@@H](CCCNC(N)N)C(=O)N[C@@H](Cc1c[nH]c2ccccc12)C(=O)N[C@@H](CCCNC(N)N)C(=O)N[C@@H](Cc1ccccc1)C(=O)N1CCC[C@H]1C(=O)N[C@@H](C)C(=O)N[C@@H](CCCNC(N)N)C(=O)N1CCC[C@H]1C(=O)NCC(=O)N[C@H](C(=O)O)[C@@H](C)O,Kd,"protein: Menin (A541T mutation), PDB entry 4gq6",0.053 µM (active)
CC(C)C[C@H](NC(=O)[C@H](Cc1c[nH]c2ccccc12)NC(=O)[C@H](CC(=O)O)NC(=O)[C@H](CCC(N)=O)NC(=O)[C@H](CC(N)=O)NC(=O)[C@H](CCCNC(N)N)NC(=O)[C@@H]1CCCN1C(=O)CNC(=O)[C@@H](N)CCC(=O)O)C(=O)O (H-EGP[Orn(CH(NH2)2)]NQDWL-OH),Kd,"protein: H-2 class I histocompatibility antigen (Y159F mutation), PDB entry 4iho",8 µM (active)
H-SVPIQCTDKTDKQEALFK-OH,Kd,"protein: human tumor necrosis factor receptor(TRAF3), PDB entry 1l0a",23.9 µM (active)
H-SAVLQKKITDYFHPKK-OH,Kd,"protein: human proliferating cell nuclear antigen(PCNA), PDB entry 1vyj",0.1 µM (active)
CC[C@H](C)[C@H](NC(=O)[C@H](CC(=O)O)NC(=O)[C@H](Cc1ccc(O)cc1)NC(=O)[C@H](C)NC(=O)[C@H](C)NC(=O)CN)C(=O)N[C@@H](CO[P+](O)(O)O)C(=O)N[C@@H](CCC(N)=O)C(=O)N[C@H](C(=O)N[C@@H](Cc1ccccc1)C(=O)N1CCC[C@H]1C(=O)N[C@@H](Cc1ccccc1)C(=O)N[C@@H](C)C(=O)N[C@@H](C)C(=O)O)C(C)C,Kd,"protein: Breast cancer type 1 susceptibility protein, PDB entry 1t2v",0.4 µM (active)
CSCC[C@H](NC(=O)[C@H](CCCCN)NC(=O)[C@@H](N)CCCCN)C(=O)N[C@H](C(=O)N[C@@H](Cc1ccccc1)C(=O)N[C@@H](CCC(N)=O)C(=O)N[C@H](C(=O)N1CCC[C@H]1C(=O)N[C@H](C(=O)N[C@@H](CC(=O)O)C(=O)N1CCC[C@H]1C(=O)N[C@@H](CC(C)C)C(=O)N[C@@H](CCC(=O)O)C(=O)O)[C@@H](C)O)[C@@H](C)O[P+](O)(O)O)[C@@H](C)O (H-KKMTFQ[Thr(P(OH)3+)]PTDPLE-OH),Kd,"protein: FHA1 Domain of Rad53, PDB entry 1k3n",10.2 µM (active)
CCCCCCCCNc1cc(-c2ccc(OC)cc2)nc(N)n1,Kd,"protein: Acetylcholine-binding protein AChBP, PDB entry 4qaa",0.36 µM (active)
O=c1ccn([C@@H]2O[C@H](CO[P+](O)(O)O)[C@@H](O)[C@H]2O)c(=O)[nH]1,Kd,"protein: Orotidine 5'-phosphate decarboxylase, PDB entry 3w07",420 µM (active)
O=c1ccn([C@H]2C[C@H](O)[C@@H](CO[P+](O)(O)N[P+](O)(O)O[P+](O)(O)O)O2)c(=O)[nH]1,Kd,"protein: DUTPase, PDB entry 4gv8",0.32 µM (active)
C[C@H]1O[C@@H](n2ccc(=O)[nH]c2=O)[C@H](O)[C@@H]1O,Kd,"protein: GLUCOSYL-3-PHOSPHOGLYCERATE SYNTHASE (GpgS), PDB entry 4de7",16 µM (active)
O=c1ccn([C@@H]2O[C@H](CO[P+](O)(O)N[P+](O)(O)O[P+](O)(O)O)[C@@H](O)[C@H]2O)c(=O)[nH]1,Kd,"protein: Poly(A) RNA polymerase protein cid1, PDB entry 4nkt",1.08 µM (active)
O=[N+]([O-])c1ccc2c(ccn2[C@H]2C[C@H](O)[C@@H](CO[P+](O)(O)O[P+](O)(O)O[P+](O)(O)O)O2)c1,Kd,"protein: Ribonucleoside-diphosphate reductase large chain 1, PDB entry 3rsr",44 µM (active)
H-EDDDIKQLAAWAT-OH,Kd,"protein: Programmed cell death 6-interacting protein, PDB entry 3c3r",41 µM (active)
CC[C@H](C)[C@H](NC(=O)[C@H](Cc1ccc(O)cc1)NC(=O)[C@H](Cc1c[nH]c2ccccc12)NC(=O)[C@H](CC(C)C)NC(=O)[C@H](Cc1c[nH]c2ccccc12)NC(=O)[C@H](CC(N)=O)NC(=O)[C@@H](NC(=O)[C@@H](NC(=O)[C@H](CC(=O)O)NC(=O)[C@H](Cc1ccccc1)NC(=O)[C@H](Cc1c[nH]c2ccccc12)NC(=O)[C@@H](N)CC(N)=O)[C@@H](C)CC)[C@@H](C)O)C(=O)N[C@@H](CCCCN)C(=O)N[C@@H](CCCCN)C(=O)N[C@@H](CCCCN)C(=O)N[C@@H](CCCCN)C(=O)O,Kd,"protein: human fab 4e10, PDB entry 2fx7",0.02 µM (active)
H-TKIDWNKIA-OH,Kd,"protein: Protein S100-B, PDB entry 3iqq",2.9 µM (active)
H-KIIDTGGGFIL-OH,Kd,"protein: DNA excision repair protein ERCC-1, PDB entry 2jnw",0.78 µM (active)
H-DEEALKQLAEWVS-OH,Kd,"protein: Programmed cell death 6-interacting protein, PDB entry 3c3o",44 µM (active)
CC[C@H](C)[C@H](NC(=O)[C@H](Cc1c[nH]c2ccccc12)NC(=O)[C@H](CC(=O)O)NC(=O)[C@H](CCC(=O)O)NC(=O)[C@H](CC(C)C)NC(=O)[C@@H](N)Cc1ccc(O)cc1)C(=O)N[C@@H](CCCCN)C(=O)N[C@@H](Cc1ccc(O)cc1)C(=O)N[C@@H](CC(N)=O)C(=O)N[C@@H](CC(N)=O)C(=O)N[C@H](C=O)CCC(N)=O (H-YLEDWIKYNNQ-aldehyde),Kd,"protein: FAB F22-4, PDB entry 3ggw",2.9 µM (active)
CC[C@H](C)[C@H](NC(=O)[C@H](Cc1ccccc1)NC(=O)[C@H](C)N)C(=O)N[C@H](C(=O)N[C@@H](Cc1c[nH]c2ccccc12)C(=O)N[C@@H](CC(C)C)C(=O)N[C@@H](C)C(=O)N[C@@H](CCCNC(N)N)C(=O)N[C@@H](CCCNC(N)N)C(=O)N[C@@H](CC(C)C)C(=O)N[C@@H](CCCCN)C(=O)N[C@@H](CCCCN)C(=O)NCC(=O)N[C@@H](CCCCN)C(=O)N[C@@H](CCCCN)C(=O)O)[C@@H](C)CC (H-AFIIWLA[Orn(CH(NH2)2)][Orn(CH(NH2)2)]LKKGKK-OH),Kd,"protein: Calmodulin, PDB entry 2lgf",2.7 µM (active)
CC(C)C[C@H](NC(=O)[C@H](Cc1ccc(O)cc1)NC(=O)[C@@H](CCCCN)NC(=O)[C@@H](CO)NC(=O)[C@H](Cc1ccccc1)NC(=O)[C@H](CC1CCCCC1)NC(=O)[C@H](CC(=O)O)NC(=O)[C@H](CO)NC(=O)[C@@H](N)CCCCN)C(=O)N[C@@H](Cc1c[nH]c2ccccc12)C(=O)N[C@@H](CO)C(=O)N[C@@H](CO)C(=O)N[C@@H](CCCCN)C(=O)O (H-KSD[Cha]F[dS][dK]YLWSSK-OH),Kd,"protein: human Urokinase plasminogen activator surface receptor(uPAR/CD87), PDB entry 1ywh",0.0164 µM (active)
CC(C)C[C@H](NC(=O)[C@@H](NC(=O)CNC(=O)[C@H](Cc1ccc(O)cc1)NC(=O)[C@@H](NC(=O)CNC(=O)[C@@H](NC(=O)[C@H](CCCNC(N)N)NC(=O)[C@H](CCCNC(N)N)NC(=O)[C@H](C)N)[C@@H](C)O)[C@@H](C)O)C(C)C)C(=O)N[C@@H](C)C(=O)N[C@@H](C)C(=O)N[C@@H](Cc1c[nH]c2ccccc12)C(=O)N[C@@H](C)C(=O)N[C@@H](C)C(=O)N[C@@H](C)C(=O)O (H-A[Orn(CH(NH2)2)][Orn(CH(NH2)2)]TGTYGVLAAWAAA-OH),Kd,"protein: mouse radixin FERM domain, PDB entry 1j19",0.0164 µM (active)
CC[C@H](C)[C@H](NC(=O)[C@H](CCC(=O)O)NC(=O)[C@H](CC(N)=O)NC(=O)[C@H](CCC(=O)O)NC(=O)[C@@H](NC(=O)[C@H](Cc1c[nH]c2ccccc12)NC(=O)CNC(=O)[C@H](CO)NC(=O)[C@H](CCC(=O)O)NC(=O)[C@H](CCCCN)NC(=O)[C@H](CO)NC(=O)[C@H](CCCNC(N)N)NC(=O)CN)C(C)C)C(=O)N[C@@H](Cc1ccc(O)cc1)C(=O)N[C@@H](Cc1ccc(O)cc1)C(=O)O (H-G[Orn(CH(NH2)2)]SKESGWVENEIYY-OH),Kd,"protein: Talin-1, PDB entry 2k00",24 µM (active)
CC[C@H](C)[C@@H]1NC(=O)[C@@H](NC(=O)[C@H](Cc2ccccc2)NC(=O)[C@H](Cc2c[nH]c3ccccc23)NC(=O)[C@@H](N)CC(N)=O)CSCC(=O)NCCC[C@@H](C(=O)N[C@@H](Cc2c[nH]c3ccccc23)C(=O)N[C@@H](CC(C)C)C(=O)N[C@@H](Cc2c[nH]c3ccccc23)C(=O)N[C@@H](CCCCN)C(=O)N[C@@H](CCCCN)C(=O)N[C@@H](CCCCN)C(=O)N[C@@H](CCCCN)C(=O)O)NC(=O)[C@H]([C@@H](C)O)NC1=O (H-NWFCIT[Orn]WLWKKKK-OH; linker 4-7 via X1),Kd,"protein: human fab 4e10, PDB entry 2fx9",0.017 µM (active)
CC[C@H](C)[C@H](NC(=O)[C@H](CC(=O)O)NC(=O)[C@H](Cc1ccccc1)NC(=O)[C@H](CCCNC(N)N)NC(=O)[C@H](CC(C)C)NC(=O)[C@H](CCCCN)NC(=O)[C@@H](N)CCCCN)C(=O)O (H-KKL[Orn(CH(NH2)2)]FDI-OH),Kd,"protein: Serine/threonine-protein phosphatase PP1-alpha catalytic subunit, PDB entry 3n5u",1.2 µM (active)
CC[C@H](C)[C@H](NC(=O)[C@H](CC(=O)O)NC(=O)[C@H](Cc1ccccc1)NC(=O)[C@H](Cc1c[nH]c2ccccc12)NC(=O)[C@@H](N)CC(N)=O)C(=O)N[C@H](C(=O)N[C@@H](CC(N)=O)C(=O)NC(C)(C)C(=O)N[C@@H](CC(C)C)C(=O)N[C@@H](Cc1c[nH]c2ccccc12)C(=O)N[C@@H](CCCNC(N)N)C(=O)N[C@@H](CCCNC(N)N)C(=O)O)[C@@H](C)O (H-NWFDITN[Aib]LW[Orn(CH(NH2)2)][Orn(CH(NH2)2)]-OH),Kd,"protein: human fab 4e10, PDB entry 2fx8",0.302 µM (active)
H-KEEEDDDMKELENWAGSM-OH,Kd,"protein: Programmed cell death 6-interacting protein, PDB entry 3c3q",48 µM (active)
CC[C@H](C)[C@H](NC(=O)[C@H](CC(C)C)NC(=O)[C@H](CCC(=O)O)NC(=O)[C@H](CCCNC(N)N)NC(=O)[C@H](CCCCN)NC(=O)[C@@H](N)CCCCN)C(=O)N[C@@H](CCC(=O)O)C(=O)N[C@@H](CO)C(=O)N[C@@H](CCCCN)C(=O)N[C@@H](Cc1c[nH]c2ccccc12)C(=O)N[C@@H](Cc1cnc[nH]1)C(=O)N[C@@H](CCCNC(N)N)C(=O)N[C@@H](CC(C)C)C(=O)N[C@@H](CC(C)C)C(=O)N[C@@H](Cc1ccccc1)C(=O)N[C@@H](Cc1cnc[nH]1)C(=O)N[C@@H](CC(=O)O)C(=O)N[C@@H](CCCCN)C(=O)N[C@@H](CCCCN)C(=O)O (H-KK[Orn(CH(NH2)2)]ELIESKWH[Orn(CH(NH2)2)]LLFHDKK-OH),Kd,"protein: Chlamydomonas reinhardtii caltractin (CRC-C), PDB entry 1oqp",0.05 µM (active)
H-TWIENKLYGM-OH,Kd,"protein: Dock 1 PTB domain, PDB entry 1uef",3.2 µM (active)
